Screens as filed in PubChem.
A selection: hits, their analogues and other compounds. The true share with any hit is near 3.4%.
TEAD-YAP block: TEAD-YAP interaction inhibition; 640,000 compounds, 1.4% hits; AID 1259422; HEK-TIYL cells, TEAD-Gal4/YAP UAS-luciferase luminescence; inhibition, % at 9.12 µM; in the data active = inhibition above about 32%;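 note: 0% = median of test compound wells and 100% = reference inhibitor wells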
MITF primary: human MITF inhibition, primary screen | O75030 | inhibition, % at 2.6 µM | AlphaScreen MITF homodimerization, bead proximity signal | 650,000 compounds, 0.91% hits; in the data active = inhibition above about 50%;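 note: 0% = vehicle wells with protein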
FBW7 activator: human FBW7 E3 ligase activation, primary screen | Q969H0 | AlphaScreen FBW7–phospho-cyclin E peptide binding, activator screen | normalized activity (activation), % at 26.1 µM | 650,000 compounds, 0.13% hits; in the data active = normalized activity above about 1.9%;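 note: purified mutant Fbw7 with reduced substrate affinity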
Target sequence (Q969H0 whole entry, looked up): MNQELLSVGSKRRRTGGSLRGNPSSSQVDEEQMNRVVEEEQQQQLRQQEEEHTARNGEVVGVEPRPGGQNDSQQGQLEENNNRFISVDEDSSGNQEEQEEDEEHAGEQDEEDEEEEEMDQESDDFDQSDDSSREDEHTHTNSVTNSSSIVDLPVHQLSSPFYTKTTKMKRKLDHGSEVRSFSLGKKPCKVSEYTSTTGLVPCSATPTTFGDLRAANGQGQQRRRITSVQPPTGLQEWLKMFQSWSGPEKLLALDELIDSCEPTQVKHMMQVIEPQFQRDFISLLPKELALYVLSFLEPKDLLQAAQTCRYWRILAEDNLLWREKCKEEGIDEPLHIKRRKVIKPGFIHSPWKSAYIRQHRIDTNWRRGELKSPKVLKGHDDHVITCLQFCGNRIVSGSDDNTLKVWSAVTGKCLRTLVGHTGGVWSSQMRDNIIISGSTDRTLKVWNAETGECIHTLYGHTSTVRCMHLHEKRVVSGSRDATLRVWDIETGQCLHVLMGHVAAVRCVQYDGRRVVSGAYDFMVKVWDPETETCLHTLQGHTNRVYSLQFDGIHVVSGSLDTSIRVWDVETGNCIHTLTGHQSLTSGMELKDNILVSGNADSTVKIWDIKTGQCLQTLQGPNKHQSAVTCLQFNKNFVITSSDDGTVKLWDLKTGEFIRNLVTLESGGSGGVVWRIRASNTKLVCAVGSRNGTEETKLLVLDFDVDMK
GPR151 ag: activators of human GPR151. AID 1508602. Q8TDV0. PathHunter beta-arrestin GPR151 cells, luminescence. activation, % at 11.2 µM. 650,000 compounds, 1% hits; in the data active = activation above about 4.9%;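 note: 0% = median of compound wells and 100% = cells with positive control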
Active calls of the source: *.

Screening COc1cc(/C=C(\C#N)C(=O)Nc2ccc(F)cc2)cc([N+](=O)[O-])c1O returned TEAD-YAP block 37*, MITF primary -5, FBW7 activator 0 and GPR151 ag -1.
For CNS(=O)(=O)Cc1ccc(Nc2nccc(-c3ccccc3)n2)cc1 the results were TEAD-YAP block -25, MITF primary -1, FBW7 activator 0 and GPR151 ag 0.
For Cc1ccnc(NC(c2ccncc2)c2ccc3ccc(C)nc3c2O)c1 (configuration not stated) the results were TEAD-YAP block 39*, MITF primary 4, FBW7 activator 0 and GPR151 ag 1.
For CCN(CC)S(=O)(=O)c1ccc2[nH]c3nc(SCc4cccnc4)nnc3c2c1 the results were TEAD-YAP block 37*, MITF primary 8, FBW7 activator 0 and GPR151 ag 2.
`Cc1cc(C2C(C#N)=C(N)N(c3ccccc3Cl)C3=C2C(=O)CCC3)c(C)s1` (configuration not stated) gave TEAD-YAP block 4, MITF primary 7, FBW7 activator 0 and GPR151 ag -2.
Cc1cccnc1C(NC(=O)C1CCN(C(=O)C(C)(C)C)CC1)c1ccc(F)cc1 (configuration not stated) was read as TEAD-YAP block -5, MITF primary -9, FBW7 activator 0 and GPR151 ag 0.
Screening O=C(CN1C(=O)NC2(CCCCC2)C1=O)Nc1ccc(S(=O)(=O)N2CCCC2)cc1 returned TEAD-YAP block 0, MITF primary 14, FBW7 activator 1 and GPR151 ag -3.
CC(Sc1nnc(-c2ccccc2Cl)n1C1CCCC1)C(=O)NC(N)=O (configuration not stated) was read as TEAD-YAP block 1, MITF primary 0, FBW7 activator 0 and GPR151 ag 3.
C(=Nc1ccc(N2CCOCC2)cc1)c1ccccc1 was read as TEAD-YAP block 65*, MITF primary 14, FBW7 activator -1 and GPR151 ag 0.
Cc1cc(C(=O)N(CCCN2CCOCC2)c2nc3ccc(F)cc3s2)n(C)n1 was read as TEAD-YAP block -46, MITF primary 5, FBW7 activator 0 and GPR151 ag 1.
`O=C1c2ccccc2NC2(CCCCC2)N1c1ccc(O)cc1` gave TEAD-YAP block 58*, MITF primary -13, FBW7 activator 0 and GPR151 ag -2.
For O=C(Cc1ccc(Cl)cc1)Nc1ccc(CN2CCOCC2)cc1 the results were TEAD-YAP block -7, MITF primary -4, FBW7 activator 0 and GPR151 ag -1.
For CN1CCN(c2ccccc2NC(=O)c2ccc([N+](=O)[O-])cc2Cl)CC1 the results were TEAD-YAP block -8, MITF primary 21, FBW7 activator 1 and GPR151 ag -2.
For Cn1cccc1/C=C1\CS/C(=C\c2cccn2C)C1=O the results were TEAD-YAP block -11, MITF primary 68*, FBW7 activator -1 and GPR151 ag 1.
`CCCCOc1ccc(N2C(=O)CC(N3CCN(C(c4ccccc4)c4ccccc4)CC3)C2=O)cc1` (configuration not stated) gave TEAD-YAP block 7, MITF primary -12, FBW7 activator 0 and GPR151 ag 0.
For O=[N+]([O-])c1ccc(Cc2nnc(-c3ccccc3Cl)o2)cc1 the results were TEAD-YAP block 27, MITF primary 0, FBW7 activator 0 and GPR151 ag 1.
Cc1cc2c(cc3c(=O)n(CC(=O)NCc4ccc(Cl)cc4)ncn32)s1 was read as TEAD-YAP block -5, MITF primary 0, FBW7 activator 0 and GPR151 ag 0.
`CCc1ccccc1NC(=O)C(C)n1c2ccccc2c2nc(=O)cc(C)n21` (configuration not stated) gave TEAD-YAP block 2, MITF primary 1, FBW7 activator 0 and GPR151 ag 1.
For COc1ccc(N2CCN(Cc3ccc(Br)o3)CC2)cc1 the results were TEAD-YAP block 6, MITF primary 53*, FBW7 activator 0 and GPR151 ag -1.
For Cc1ccc(/C=C2/SC(=S)N(CN3CCOCC3)C2=O)o1 the results were TEAD-YAP block 1, MITF primary 78*, FBW7 activator 0 and GPR151 ag -1.
CC1=C(C(=O)OCC2CCCO2)C(c2cccc(OCc3ccccc3)c2)C2=C(CC(C)(C)CC2=O)N1 (configuration not stated) was read as TEAD-YAP block -9, MITF primary 0, FBW7 activator 1 and GPR151 ag -1.
O=C(OCc1ccc(Br)cc1)c1ccc(O)cc1 was read as TEAD-YAP block -3, MITF primary 15, FBW7 activator 1 and GPR151 ag -1.
`CCOc1cc(C2C(C#N)=C(N)Oc3c2ccc2ccccc32)ccc1O` (configuration not stated) gave TEAD-YAP block 12, MITF primary 17, FBW7 activator 0 and GPR151 ag 0.
For Cc1c(C(=O)NCc2ccccc2Cl)oc2ccc(S(=O)(=O)N3CCOCC3)cc12 the results were TEAD-YAP block -1, MITF primary 4, FBW7 activator 2.4* and GPR151 ag 2.
O=C(Nc1ccc(F)cc1)c1cc(S(=O)(=O)N2CCOCC2)ccc1F was read as TEAD-YAP block -9, MITF primary -14, FBW7 activator 0 and GPR151 ag 1.
Cn1ccc(C(=O)NNC(=O)c2ccccc2)n1 was read as TEAD-YAP block -5, MITF primary -1, FBW7 activator 0 and GPR151 ag 1.
`c1cn(CCCNc2cc(-c3ccc(OC4CCCCO4)cc3)ncn2)cn1` (configuration not stated) gave TEAD-YAP block 50*, MITF primary 20, FBW7 activator 0 and GPR151 ag -1.
Screening COc1ccc(CN2CCOc3ccc(CN4C[C@@H](C)O[C@@H](C)C4)cc3C2)cc1OC returned TEAD-YAP block 9, MITF primary 12, FBW7 activator -1 and GPR151 ag 2.
`CC1=NN(c2nc(-c3ccccc3)cs2)C(=O)C1C(c1ccccc1)C(C#N)C(N)=O` (configuration not stated) gave TEAD-YAP block 76*, MITF primary 24, FBW7 activator 1 and GPR151 ag -1.
For Cc1noc(-c2ccc(NC(=O)COc3ccc(Cl)cc3Cl)cc2)n1 the results were TEAD-YAP block 11, MITF primary -2, FBW7 activator 0 and GPR151 ag 1.
`O=C(Nc1cccc([N+](=O)[O-])c1)c1cc2ccccc2cc1O` gave TEAD-YAP block 34*, MITF primary -1, FBW7 activator 0 and GPR151 ag -1.
For CCOC(=O)c1ccc(NC(=O)C2Oc3ccccc3OC2C)cc1 (configuration not stated) the results were TEAD-YAP block -7, MITF primary -2, FBW7 activator 0 and GPR151 ag -1.
`COc1ccc(C(C)(C)C)cc1NC(=O)COC(=O)c1cccc(S(=O)(=O)N(C)C)c1` gave TEAD-YAP block -1, MITF primary -7, FBW7 activator 0 and GPR151 ag 2.
Cc1ccc(-c2nnc3n2N=C(c2ccc(O)c(O)c2)CS3)cc1 was read as TEAD-YAP block 59*, MITF primary 13, FBW7 activator 0 and GPR151 ag 0.
COc1cccc(N2CC(O)=C(c3nc4ccccc4[nH]3)C2=N)c1 was read as TEAD-YAP block 37*, MITF primary 1, FBW7 activator 0 and GPR151 ag 1.
Cc1ccc2cc(N)ccc2n1 was read as TEAD-YAP block -5, MITF primary 6, FBW7 activator 0 and GPR151 ag 0.
For COc1cccc(Nc2nc(-c3ccc(OC)cc3OC)cs2)c1 the results were TEAD-YAP block 64*, MITF primary 7, FBW7 activator 0 and GPR151 ag 1.
